According to PubChem BioAssay AID1159580 (chemical genetic matrix, 2015):
About 2,000 (36%) of roughly 5,500 compounds were called active. Roughly 18% stayed inconclusive and do not appear here. Cut-off read from the data, not from the text of the source: active = normalized growth mostly below about 0.91 (no sharp cut-off); inconclusive = no clear call, values can overlap the other calls; inactive = mostly above about 0.92. The list shows a part of the results.

Assay: chemical genetic growth profiling, strain panel (AID 1159580);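 note: tested at 20 µM; growth read once vehicle control cultures reached saturation at 30 °C; 1 = growth at the plate median or of vehicle wells; lower values mean less growth of the strain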
Details: growth OD

Measured: normalized growth

CC(=O)O[C@@H]1CC2C(C)(C)[C@H](O)C=C[C@]2(C)C2CC[C@]3(C)C(=CC(=O)O[C@H]3c3ccoc3)[C@@]21C (stereo partly specified)
inactive: S. cerevisiae deletion strains, locus YAL021C, strain ccr4, active compounds read low 0.971 | S. cerevisiae deletion strains, locus YAL026C, strain drs2, active compounds read low 0.983 | S. cerevisiae deletion strains, locus YAL030W, strain snc1, active compounds read low 0.974 | S. cerevisiae deletion strains, locus YBL061C, strain skt5, active compounds read low 0.987 | S. cerevisiae deletion strains, locus YBR009C, strain hhf1, active compounds read low 0.984 | S. cerevisiae deletion strains, locus YBR021W, strain FUR4, active compounds read low 0.987 | S. cerevisiae deletion strains, locus YBR023C, strain chs3, active compounds read low 0.993 | S. cerevisiae deletion strains, locus YBR171W, strain sec66, active compounds read low 0.988 | S. cerevisiae deletion strains, locus YBR229C, strain ROT2, active compounds read low 0.996 | S. cerevisiae deletion strains, locus YBR231C, strain swc5, active compounds read low 0.99 | S. cerevisiae deletion strains, locus YBR279W, strain paf1, active compounds read low 0.99 | S. cerevisiae deletion strains, locus YCL011C, strain gbp2, active compounds read low 0.996 | S. cerevisiae deletion strains, locus YCL016C, strain dcc1, active compounds read low 0.995 | S. cerevisiae deletion strains, locus YCL029C, strain bik1, active compounds read low 1.01 | S. cerevisiae deletion strains, locus YCL061C, strain MRC1, active compounds read low 1 | S. cerevisiae deletion strains, locus YCL069W, strain vba3, active compounds read low 0.994 | S. cerevisiae deletion strains, locus YCR088W, strain abp1, active compounds read low 0.983 | S. cerevisiae deletion strains, locus YDL005C, strain med2, active compounds read low 0.967 | S. cerevisiae deletion strains, locus YDL035C, strain GPR1, active compounds read low 1.03 | S. cerevisiae deletion strains, locus YDL040C, strain nat1, active compounds read low 0.983 | S. cerevisiae deletion strains, locus YDL074C, strain BRE1, active compounds read low 0.999 | S. cerevisiae deletion strains, locus YDL101C, strain DUN1, active compounds read low 1.01 | S. cerevisiae deletion strains, locus YDL185W, strain tfp1, active compounds read low 1.01 | S. cerevisiae deletion strains, locus YDL192W, strain arf1, active compounds read low 1.01 | S. cerevisiae deletion strains, locus YDR001C, strain nth1, active compounds read low 0.976 | S. cerevisiae deletion strains, locus YDR069C, strain doa4, active compounds read low 0.978 | S. cerevisiae deletion strains, locus YDR101C, strain arx1, active compounds read low 1.02 | S. cerevisiae deletion strains, locus YDR137W, strain rgp1, active compounds read low 0.956 | S. cerevisiae deletion strains, locus YDR159W, strain sac3, active compounds read low 0.962 | S. cerevisiae deletion strains, locus YDR162C, strain NBP2, active compounds read low 1.02 | S. cerevisiae deletion strains, locus YDR195W, strain ref2 0.969 | S. cerevisiae deletion strains, locus YDR297W, strain sur2, active compounds read low 0.973 | S. cerevisiae deletion strains, locus YDR318W, strain mcm21, active compounds read low 1 | S. cerevisiae deletion strains, locus YDR334W, strain swr1, active compounds read low 0.972 | S. cerevisiae deletion strains, locus YDR335W, strain msn5, active compounds read low 0.975 | S. cerevisiae deletion strains, locus YDR388W, active compounds read low 1 | S. cerevisiae deletion strains, locus YDR392W, strain spt3, active compounds read low 0.989 | S. cerevisiae deletion strains, locus YDR502C, strain sam2, active compounds read low 1.01 | S. cerevisiae deletion strains, locus YEL003W, strain gim4, active compounds read low 0.985 | S. cerevisiae deletion strains, locus YEL037C, strain rad23, active compounds read low 0.984 | S. cerevisiae deletion strains, locus YEL061C, strain CIN8 (second series), active compounds read low 0.988 | S. cerevisiae deletion strains, locus YEL061C, strain CIN8, active compounds read low 1 | S. cerevisiae deletion strains, locus YER015W, strain faa2, active compounds read low 0.991 | S. cerevisiae deletion strains, locus YER016W, strain bim1, active compounds read low 0.993 | S. cerevisiae deletion strains, locus YER110C, active compounds read low 0.996 | S. cerevisiae deletion strains, locus YER111C, strain swi4, active compounds read low 0.975 | S. cerevisiae deletion strains, locus YER155C, strain BEM2 (second series), active compounds read low 0.985 | S. cerevisiae deletion strains, locus YER155C, strain BEM2, active compounds read low 0.997 | S. cerevisiae deletion strains, locus YER167W, strain BCK2, active compounds read low 1.01 | S. cerevisiae deletion strains, locus YFR010W, strain ubp6, active compounds read low 0.97 | S. cerevisiae deletion strains, locus YGL078C, strain dbp3, active compounds read low 1 | S. cerevisiae deletion strains, locus YGL086W, strain mad1, active compounds read low 0.993 | S. cerevisiae deletion strains, locus YGL167C, strain pmr1, active compounds read low 0.987 | S. cerevisiae deletion strains, locus YGL173C, strain kem1, active compounds read low 0.977 | S. cerevisiae deletion strains, locus YGL227W, strain vid30, active compounds read low 0.989 | S. cerevisiae deletion strains, locus YGL240W, strain doc1, active compounds read low 0.993 | S. cerevisiae deletion strains, locus YGL248W, strain PDE1, active compounds read low 1.01 | S. cerevisiae deletion strains, locus YGL253W, strain hxk2, active compounds read low 0.985 | S. cerevisiae deletion strains, locus YGR135W, strain pre9, active compounds read low 1 | S. cerevisiae deletion strains, locus YGR229C, strain SMI1, active compounds read low 1.04 | S. cerevisiae deletion strains, locus YGR252W, strain gcn5, active compounds read low 0.97 | S. cerevisiae deletion strains, locus YHR013C, strain ard1, active compounds read low 0.98 | S. cerevisiae deletion strains, locus YHR027C, strain rpn1, active compounds read low 0.994 | S. cerevisiae deletion strains, locus YHR030C, strain SLT2, active compounds read low 1.01 | S. cerevisiae deletion strains, locus YHR079C, strain IRE1 (second series), active compounds read low 1 | S. cerevisiae deletion strains, locus YHR094C, strain hxt1, active compounds read low 1 | S. cerevisiae deletion strains, locus YHR129C, strain ARP1, active compounds read low 1.01 | S. cerevisiae deletion strains, locus YHR142W, strain chs7, active compounds read low 0.993 | S. cerevisiae deletion strains, locus YHR200W, strain rpn10, active compounds read low 1 | S. cerevisiae deletion strains, locus YIL066C, strain RNR3, active compounds read low 1 | S. cerevisiae deletion strains, locus YIL073C, strain SPO22, active compounds read low 1.01 | S. cerevisiae deletion strains, locus YIL125W, strain kgd1, active compounds read low 0.99 | S. cerevisiae deletion strains, locus YIR030C, strain dcg1, active compounds read low 0.997 | S. cerevisiae deletion strains, locus YJL092W, strain hpr5, active compounds read low 0.984 | S. cerevisiae deletion strains, locus YJL095W, strain BCK1 (second series), active compounds read low 0.981 | S. cerevisiae deletion strains, locus YJL095W, strain BCK1, active compounds read low 1.02 | S. cerevisiae deletion strains, locus YJL115W, strain asf1, active compounds read low 0.964 | S. cerevisiae deletion strains, locus YJL129C, strain trk1, active compounds read low 0.988 | S. cerevisiae deletion strains, locus YJL134W, strain LCB3, active compounds read low 1.01 | S. cerevisiae deletion strains, locus YJL154C, strain vps35, active compounds read low 0.981 | S. cerevisiae deletion strains, locus YJL164C, strain tpk1, active compounds read low 0.991 | S. cerevisiae deletion strains, locus YJL166W, strain qcr8, active compounds read low 0.993 | S. cerevisiae deletion strains, locus YJL168C, strain set2, active compounds read low 0.99 | S. cerevisiae deletion strains, locus YJL187C, strain SWE1 (second series), active compounds read low 1.01 | S. cerevisiae deletion strains, locus YJL187C, strain SWE1, active compounds read low 0.986 | S. cerevisiae deletion strains, locus YKL009W, strain mrt4, active compounds read low 0.993 | S. cerevisiae deletion strains, locus YKL068W, active compounds read low 1.01 | S. cerevisiae deletion strains, locus YKL085W, strain MDH1 (second series), active compounds read low 0.997 | S. cerevisiae deletion strains, locus YKL085W, strain MDH1, active compounds read low 0.997 | S. cerevisiae deletion strains, locus YKL160W, strain elf1, active compounds read low 0.992 | S. cerevisiae deletion strains, locus YKL190W, strain CNB1, active compounds read low 1.01 | S. cerevisiae deletion strains, locus YKR001C, strain vps1, active compounds read low 1 | S. cerevisiae deletion strains, locus YKR026C, strain gcn3, active compounds read low 0.99 | S. cerevisiae deletion strains, locus YKR091W, strain srl3, active compounds read low 0.99 | S. cerevisiae deletion strains, locus YLL001W, strain dnm1, active compounds read low 0.983 | S. cerevisiae deletion strains, locus YLL026W, active compounds read low 0.987 | S. cerevisiae deletion strains, locus YLL041C, strain sdh2, active compounds read low 0.985 | S. cerevisiae deletion strains, locus YLR027C, strain aat2, active compounds read low 0.979 | S. cerevisiae deletion strains, locus YLR039C, strain RIC1, active compounds read low 1.07 | S. cerevisiae deletion strains, locus YLR058C, strain SHM2, active compounds read low 1 | S. cerevisiae deletion strains, locus YLR102C, strain apc9, active compounds read low 0.998 | S. cerevisiae deletion strains, locus YLR221C, strain rsa3, active compounds read low 0.993 | S. cerevisiae deletion strains, locus YLR258W, strain gsy2, active compounds read low 0.998 | S. cerevisiae deletion strains, locus YLR262C, strain YPT6 (second series), active compounds read low 0.978 | S. cerevisiae deletion strains, locus YLR268W, strain sec22, active compounds read low 0.997 | S. cerevisiae deletion strains, locus YLR320W, strain mms22, active compounds read low 0.991 | S. cerevisiae deletion strains, locus YLR342W, strain FKS1 (second series), active compounds read low 1.01 | S. cerevisiae deletion strains, locus YLR342W, strain FKS1, active compounds read low 0.991 | S. cerevisiae deletion strains, locus YLR357W, strain rsc2, active compounds read low 0.947 | S. cerevisiae deletion strains, locus YLR370C, strain arc18, active compounds read low 0.992 | S. cerevisiae deletion strains, locus YLR371W, strain rom2, active compounds read low 1 | S. cerevisiae deletion strains, locus YLR384C, strain iki3, active compounds read low 1 | S. cerevisiae deletion strains, locus YLR418C, strain cdc73, active compounds read low 0.98 | S. cerevisiae deletion strains, locus YML016C, strain PPZ1, active compounds read low 1 | S. cerevisiae deletion strains, locus YML032C, strain rad52, active compounds read low 0.991 | S. cerevisiae deletion strains, locus YML120C, strain ndi1, active compounds read low 0.994 | S. cerevisiae deletion strains, locus YML124C, strain tub3, active compounds read low 1 | S. cerevisiae deletion strains, locus YMR058W, strain fet3, active compounds read low 0.974 | S. cerevisiae deletion strains, locus YMR078C, strain ctf18, active compounds read low 0.992 | S. cerevisiae deletion strains, locus YMR125W, strain sto1, active compounds read low 0.978 | S. cerevisiae deletion strains, locus YMR129W, active compounds read low 0.999 | S. cerevisiae deletion strains, locus YMR205C, strain PFK2, active compounds read low 0.98 | S. cerevisiae deletion strains, locus YMR223W, strain ubp8, active compounds read low 1 | S. cerevisiae deletion strains, locus YMR231W, strain pep5, active compounds read low 0.967 | S. cerevisiae deletion strains, locus YMR307W, strain GAS1, active compounds read low 0.99 | S. cerevisiae deletion strains, locus YNL067W, strain RPL9B, active compounds read low 1.02 | S. cerevisiae deletion strains, locus YNL071W, strain lat1, active compounds read low 0.991 | S. cerevisiae deletion strains, locus YNL128W, strain TEP1, active compounds read low 1.02 | S. cerevisiae deletion strains, locus YNL209W, strain ssb2, active compounds read low 0.998 | S. cerevisiae deletion strains, locus YNL233W, strain BNI4, active compounds read low 1.02 | S. cerevisiae deletion strains, locus YNL248C, strain rpa49, active compounds read low 0.966 | S. cerevisiae deletion strains, locus YNL250W, strain rad50, active compounds read low 0.996 | S. cerevisiae deletion strains, locus YNL271C, strain bni1, active compounds read low 1 | S. cerevisiae deletion strains, locus YNL298W, strain CLA4, active compounds read low 1.01 | S. cerevisiae deletion strains, locus YNL307C, strain MCK1, active compounds read low 0.995 | S. cerevisiae deletion strains, locus YNL322C, strain KRE1 (second series), active compounds read low 1 | S. cerevisiae deletion strains, locus YNL322C, strain KRE1, active compounds read low 1.01 | S. cerevisiae deletion strains, locus YNR049C, strain mso1, active compounds read low 0.987 | S. cerevisiae deletion strains, locus YNR052C, strain pop2, active compounds read low 0.995 | S. cerevisiae deletion strains, locus YOL012C, strain htz1 1.25 | S. cerevisiae deletion strains, locus YOL147C, strain pex11, active compounds read low 0.996 | S. cerevisiae deletion strains, locus YOR001W, strain rrp6, active compounds read low 0.984 | S. cerevisiae deletion strains, locus YOR061W, strain CKA2, active compounds read low 0.997 | S. cerevisiae deletion strains, locus YOR069W, strain VPS5, active compounds read low 1 | S. cerevisiae deletion strains, locus YOR070C, strain gyp1, active compounds read low 1.01 | S. cerevisiae deletion strains, locus YOR080W, strain dia2, active compounds read low 0.995 | S. cerevisiae deletion strains, locus YOR083W, strain WHI5, active compounds read low 0.994 | S. cerevisiae deletion strains, locus YOR106W, strain vam3, active compounds read low 0.99 | S. cerevisiae deletion strains, locus YOR136W, strain idh2, active compounds read low 1 | S. cerevisiae deletion strains, locus YOR144C, strain elg1, active compounds read low 0.999 | S. cerevisiae deletion strains, locus YOR184W, strain ser1, active compounds read low 1.01 | S. cerevisiae deletion strains, locus YOR265W, strain rbl2, active compounds read low 0.979 | S. cerevisiae deletion strains, locus YOR270C, strain vph1, active compounds read low 0.914 | S. cerevisiae deletion strains, locus YOR290C, strain snf2, active compounds read low 1 | S. cerevisiae deletion strains, locus YOR316C, strain cot1, active compounds read low 0.999 | S. cerevisiae deletion strains, locus YPL051W, strain arl3, active compounds read low 0.995 | S. cerevisiae deletion strains, locus YPL078C, strain atp4, active compounds read low 0.989 | S. cerevisiae deletion strains, locus YPL106C, strain sse1, active compounds read low 0.998 | S. cerevisiae deletion strains, locus YPL240C, strain hsp82, active compounds read low 0.995 | S. cerevisiae deletion strains, locus YPL241C, strain CIN2, active compounds read low 1.01 | S. cerevisiae deletion strains, locus YPR119W, strain clb2, active compounds read low 0.994 | S. cerevisiae deletion strains, locus YPR141C, strain kar3, active compounds read low 0.993 | S. cerevisiae deletion strains, locus YPR163C, strain tif3, active compounds read low 0.994 | S. cerevisiae deletion strains, locus YPR167C, strain met16, active compounds read low 0.996 | S. cerevisiae deletion strains, strain wtn01, active compounds read low 1 | S. cerevisiae strains, strain wild type, active compounds read low 1.02
